# From the supplement of paper PMC6555819
# Experiments:
# Assay in all cases: PBM binding z-score (relative to random genomic background probes); higher = stronger binding; sequences stand for … in GC…GCGATTGACAGCGTAGAATGAAGG
# [1] = tested on: RARb homodimer (NR concentration 270 nM)
# How it was run: (§1)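 Custom Agilent 4×180K protein-binding microarrays carried double-stranded probes. Their 34-nt variable regions held direct-repeat seeds, single-nucleotide variants, half-site ablations and random human genomic background sequences. Arrays were incubated 1 h with ligand-free nuclear receptor dimers in PBS pH 7.4, 2% milk, 0.02% Triton X-100, 1 mM DTT, 0.2 mg/mL BSA and 0.4 mg/ml salmon testes DNA. Antibodies against each partner (one per run) detected binding, and scanned fluorescence was regression-normalized. Binding z-scores use random background probes as reference.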
# [2] = tested on: RARg:RXRa (NR concentration 270 nM, RXRa partner concentration 90 nM)
# How it was run: as §1
# [3] = tested on: RARg homodimer (NR concentration 270 nM)
# How it was run: as §1
# [4] = tested on: RXRa DBDmut IVT, anti-RXR (DBD mutation: RXRa K156A/R161A, NR concentration 90 nM)
# How it was run: as §1
# [5] = tested on: RXRa homodimer (NR concentration 180 nM)
# How it was run: as §1
# [6] = tested on: THRa:RXRa (NR concentration 90 nM, RXRa partner concentration 90 nM)
# How it was run: as §1
# [7] = tested on: THRa homodimer (NR concentration 90 nM)
# How it was run: as §1
# [8] = tested on: VDR homodimer (NR concentration 270 nM)
# How it was run: as §1
sequence,measurement,setting,value
CCTAGCAAGCCAGGGTCACTCAAGCATTTCGCTT,PBM binding z-score,[1],2.62
same,PBM binding z-score,[2],2.97
same,PBM binding z-score,[3],2.62
same,PBM binding z-score,[4],0.907
same,PBM binding z-score,[5],3.86
same,PBM binding z-score,[6],3.03
same,PBM binding z-score,[7],1.1
same,PBM binding z-score,[8],1.69
GCTTGTAGATCAAGGTTAAGAAAGACTAAGCTAA,PBM binding z-score,[1],0.0928
same,PBM binding z-score,[2],0.389
same,PBM binding z-score,[3],0.229
same,PBM binding z-score,[4],-0.146
same,PBM binding z-score,[5],0.904
same,PBM binding z-score,[6],1.14
same,PBM binding z-score,[7],-0.422
same,PBM binding z-score,[8],-0.377
CCAGATAGGTGAAAGGTAACTCAGTCTGGTACGC,PBM binding z-score,[1],1.04
same,PBM binding z-score,[2],1.53
same,PBM binding z-score,[3],0.944
same,PBM binding z-score,[4],0.181
same,PBM binding z-score,[5],2.46
same,PBM binding z-score,[6],0.97
same,PBM binding z-score,[7],0.0815
same,PBM binding z-score,[8],0.348
TCTCGTAGGACACGAAAGGTCAGAGCTCGACATC,PBM binding z-score,[1],4.53
same,PBM binding z-score,[2],4.69
same,PBM binding z-score,[3],5.29
same,PBM binding z-score,[4],1.16
same,PBM binding z-score,[5],4.44
same,PBM binding z-score,[6],3.28
same,PBM binding z-score,[7],0.778
same,PBM binding z-score,[8],0.852
ATACCAAGGTGATCGTGAGGTCGTTGCTACTAAC,PBM binding z-score,[1],1.88
same,PBM binding z-score,[2],2.03
same,PBM binding z-score,[3],0.891
same,PBM binding z-score,[4],0.967
same,PBM binding z-score,[5],1.56
same,PBM binding z-score,[6],3.25
same,PBM binding z-score,[7],2.43
same,PBM binding z-score,[8],3.33
CGTCACAGTTCAACTAAGGTAACGTAAAGCACGC,PBM binding z-score,[1],2.56
same,PBM binding z-score,[2],3.25
same,PBM binding z-score,[3],3.37
same,PBM binding z-score,[4],3.38
same,PBM binding z-score,[5],2.76
same,PBM binding z-score,[6],5.11
same,PBM binding z-score,[7],2.19
same,PBM binding z-score,[8],2.16
GCTGCTAGCTCAACTGATGGTCAGCTAAAGCTCG,PBM binding z-score,[1],-0.699
same,PBM binding z-score,[2],-0.731
same,PBM binding z-score,[3],-0.78
same,PBM binding z-score,[4],-0.306
same,PBM binding z-score,[5],-0.88
same,PBM binding z-score,[6],-0.877
same,PBM binding z-score,[7],-1.48
same,PBM binding z-score,[8],-1.04
CGTCAAAGTTCCAGGTAACGTAACAGAAAGCAGC,PBM binding z-score,[1],-0.0356
same,PBM binding z-score,[2],0.18
same,PBM binding z-score,[3],0.454
same,PBM binding z-score,[4],0.141
same,PBM binding z-score,[5],0.0249
same,PBM binding z-score,[6],0.992
same,PBM binding z-score,[7],0.691
same,PBM binding z-score,[8],0.0156
ACTAGCAGGCCAAGTTTGCGTCACTCAAACAAAG,PBM binding z-score,[1],0.00722
same,PBM binding z-score,[2],-0.201
same,PBM binding z-score,[3],-0.0389
same,PBM binding z-score,[4],0.079
same,PBM binding z-score,[5],-0.299
same,PBM binding z-score,[6],-0.253
same,PBM binding z-score,[7],-0.635
same,PBM binding z-score,[8],0.0311
CCTTACGGATCAAGGTTATAGCACGGGTGGTACG,PBM binding z-score,[1],0.857
same,PBM binding z-score,[2],0.538
same,PBM binding z-score,[3],0.518
same,PBM binding z-score,[4],-0.178
same,PBM binding z-score,[5],0.793
same,PBM binding z-score,[6],1.16
same,PBM binding z-score,[7],0.694
same,PBM binding z-score,[8],0.886
GGAACGAGGGCAAAGTTGATAGCTTCTGTCGACG,PBM binding z-score,[1],1.06
same,PBM binding z-score,[2],1.82
same,PBM binding z-score,[3],1.32
same,PBM binding z-score,[4],2.55
same,PBM binding z-score,[5],1.72
same,PBM binding z-score,[6],1.13
same,PBM binding z-score,[7],-0.251
same,PBM binding z-score,[8],1.22
CCTTACGGGTCACTCCAGGATATAGCATCGGAGT,PBM binding z-score,[1],2.33
same,PBM binding z-score,[2],4.02
same,PBM binding z-score,[3],3.98
same,PBM binding z-score,[4],1.43
same,PBM binding z-score,[5],4.06
same,PBM binding z-score,[6],4.39
same,PBM binding z-score,[7],0.217
same,PBM binding z-score,[8],1.23
ACTATTAGTTGACTCAGGGCAACCGATACGACGC,PBM binding z-score,[1],0.937
same,PBM binding z-score,[2],0.721
same,PBM binding z-score,[3],0.905
same,PBM binding z-score,[4],0.661
same,PBM binding z-score,[5],0.488
same,PBM binding z-score,[6],1.5
same,PBM binding z-score,[7],0.878
same,PBM binding z-score,[8],0.644
CCTAGCAGGCCAATCTGGGTCCCTCAAGGCTTGA,PBM binding z-score,[1],-0.121
same,PBM binding z-score,[2],-0.601
same,PBM binding z-score,[3],-0.841
same,PBM binding z-score,[4],-0.491
same,PBM binding z-score,[5],-0.782
same,PBM binding z-score,[6],0.746
same,PBM binding z-score,[7],-0.658
same,PBM binding z-score,[8],-0.612
